Laboratory results reported in ChEMBL document CHEMBL3988442, “University of Dundee, Small-Polar-MMV Screening Library” (2021).
Out of some 48,000 compounds screened, about 13,000 (27%) showed an effect of 50% or more. The list shows a part of the results.

System: Wolbachia pipientis
Assay: Anti-Wolbachia Cell-Based Screen
Format: functional
Design: scale not given: in the data most compounds retested in dose-response had high values
Details: 5 µM

Row | SMILES | Percent Effect
1 | O=C(N1CCCO1)[C@@]12CCO[C@@H]1CCN(C1CCCCC1)C2.O=C(O)C(F)(F)F | 6.239%
2 | COCCCN1CCC(NC(=O)C2CC2)CC1 | -0.3398%
3 | CCn1cc(CN(C)S(=O)(=O)c2ccc(Cl)cc2)cn1 | -0.8604%
4 | O=C(NCCc1cccs1)[C@]12COC[C@H]1CN(C1CCOCC1)C2.O=C(O)C(F)(F)F | -30.21%
5 | CCS(=O)(=O)NCCNC(C)(C)c1nc(C)cs1 | -9.016%
6 | COc1ccc(Oc2ncccc2NC(=O)N2CCOCC2C)cc1 (centres undefined) | -2.613%
7 | Cc1cn2c(CN(C)C(=O)c3ncoc3C)c(C)nc2s1 | -12.17%
8 | CCOc1cc(CNc2nnn(C)n2)ccc1OCc1ccc(Cl)cc1 | 121.9%
9 | CCCN1CCC2(C1)c1ccccc1S(=O)(=O)N2Cc1ccc(F)cc1 (centres undefined) | 8.528%
10 | Cc1nc(CN(C)C2CCN(Cc3cccc4cccnc34)C2)no1 (centres undefined) | 89.88%
11 | Cc1cccnc1NC(=O)C1CCCN1Cc1ccccc1 (centres undefined) | 28.43%
12 | CC(C)Cn1cc(NC(=O)N2CCOC(c3ccccc3)C2)cn1 (centres undefined) | 2.646%
13 | Cc1ccc(CN2C[C@@H]3CN(CC4CCOCC4)CCO[C@@H]3C2)s1.O=C(O)C(F)(F)F.O=C(O)C(F)(F)F | -6.305%
14 | Cc1nc(COc2nc(C(C)C)no2)cs1 | 5.061%
15 | Cc1cc(C)c2c(OCC(=O)NC(C)C)nn(C)c2n1 | -14.3%
16 | CN(C)CCN1CC(C(=O)NCc2cccc(-n3cccn3)c2)CC1=O (centres undefined) | 7.096%
17 | CC(C)N1CCc2c(c(COc3cccnc3)nn2CC2CC2)C1.O=C(O)C(F)(F)F.O=C(O)C(F)(F)F.O=C(O)C(F)(F)F | -5.827%
18 | Cc1cccc(C(C(=O)NCCn2cccc2)N(C)C)c1 (centres undefined) | -2.901%
19 | CN1CCCC1c1ccc(C(=O)Nc2c3c(nn2C)CCC3)s1 (centres undefined) | 105.6%
20 | c1ccc(-c2nc(CNC3CCc4ncnn4C3)co2)cc1 (centres undefined) | 3.463%
21 | Cc1cccc(-c2noc(CN3CC(n4cc(C)cn4)C3)n2)c1 | 6.599%
22 | Cc1cccc(OCC(O)CN2CCC(Cn3cccn3)CC2)c1 (centres undefined) | 104.3%
23 | COc1c(CNC2CCN(C(=O)C3CC3)CC2)c(C(C)C)nn1C | 2.531%
24 | CCN(CC)c1ccc(NS(=O)(=O)c2cnn(CC)c2)cn1 | -19.91%
25 | CCc1nc(C)c(CN2CCOC(Cc3cccc4ccccc34)C2)[nH]1 (centres undefined) | 10.02%
26 | O=C(O)C(F)(F)F.O=C(c1ccco1)N1CC[C@@H]2CN(C3CCOCC3)CCO[C@@H]2C1 | 107.9%

Row | SMILES | Percent Effect
27 | Cc1ccnc2c1NC(=O)CN2C(=O)CCc1ccccc1 | 5.988%
28 | CCCc1ccc(C(C)Nc2ncnc3c2CCNC3)cc1 (centres undefined) | -93.4%
29 | CN1CCC(N(C)C[C@H]2CC[C@@H](Cc3cccc(CO)c3)O2)CC1 | -29.03%
30 | Cc1cnc(CN2CCN(c3ccc4nncn4n3)C(C)C2)cn1 (centres undefined) | 120.6%
31 | COc1cccc(CN2CCCC2c2c(C)nn(C)c2C)c1 (centres undefined) | 0.6284%
32 | COc1cccc(COCC(=O)N2CCCC(n3cccn3)C2)c1 (centres undefined) | 17.54%
33 | Cc1cccc(C2CCCN(C(=O)CN3CCOC3=O)C2)c1 (centres undefined) | -2.013%
34 | O=C(O)C(F)(F)F.O=C(O)C(F)(F)F.c1cc(CN2CCCn3cnc(COCC4CC4)c3C2)ccn1 | -1.984%
35 | CNC(=O)C(C)(C)N1CCC[C@H]1C(=O)NCCN1CCOCC1 | 8.557%
36 | CSCCC(O)C(=O)N(C)Cc1cnn(-c2ccc(F)cc2)c1 (centres undefined) | 17.62%
37 | CC(=O)N1CCC(c2noc(C3CCC(=O)N3)n2)CC1 (centres undefined) | 120.5%
38 | Cc1nn(C)c(C)c1S(=O)(=O)NCC(C)(O)c1ccc2c(c1)OCO2 (centres undefined) | 12.95%
39 | CC(C)NC(=O)CNC(=O)c1csc(Cc2ccccc2F)n1 | 109.5%
40 | CC(Cn1cccn1)NC(=O)NCc1cccnc1 (centres undefined) | 125.3%
41 | COc1ccc2c(c1)CCCC2CC(=O)NCC(C)(C)C(=O)O (centres undefined) | -16.88%
42 | O=C1NC2(CCN(C/C=C/c3ccccc3)CC2)CC1c1ccccc1 (centres undefined) | 1.619%
43 | O=C(c1cc[nH]n1)N1CCC(Nc2cccnn2)CC1 | 4.355%
44 | COC1CN(C(=O)CC(C)C)CCC(=O)N(C)c2ccccc21 (centres undefined) | 94.68%
45 | Cc1ccc(CN2CCc3[nH]nc(C(=O)N4CCN(C)CC4)c3C2)o1.O=C(O)C(F)(F)F.O=C(O)C(F)(F)F.O=C(O)C(F)(F)F | -23.43%
46 | CS(=O)(=O)NC1CCN(C(=O)CCC2CCCO2)CC1 (centres undefined) | 10.42%
47 | CCc1ncncc1C(=O)NCCNS(=O)(=O)c1ccccc1 | 12.25%
48 | O=C(O)C(F)(F)F.O=C([C@H]1CN(Cc2ccccc2F)C[C@H]2OCC[C@@H]12)N1CCCO1 | 3.627%
49 | CCNC(c1cccnc1)c1ccc(F)c(C)c1 (centres undefined) | 95.54%
50 | CCc1nc(CN2CCCC(NCc3cc(C)no3)C2)no1 (centres undefined) | 2.816%
51 | COc1cccc(S(=O)(=O)CCN2CCCC2c2ccc[nH]2)c1 (centres undefined) | -2.252%
52 | Cc1nn(CCO)cc1CN1CCCN(C2CCCC2)CC1 | 15.64%

Row | SMILES | Percent Effect
53 | COC(=O)C1(C)CCN(C(=O)NCCc2c(C)[nH]c3ccccc23)C1 (centres undefined) | -5.132%
54 | CCCS(=O)(=O)NCc1ncc(C)c(OC)c1C | 21.89%
55 | CN(C)C(=O)[C@@H]1CCO[C@@H]2CCN(CCOCc3ccccc3)C[C@H]21.O=C(O)C(F)(F)F | 110%
56 | Cc1nc(CN(C)C2CCN(CC(=O)N3CCOCC3)C2)no1 (centres undefined) | -5.301%
57 | Cc1cc(C(=O)N2CCc3nc(N4CCOCC4)nc(C)c3C2)c(C)o1.O=CO | 94.45%
58 | Cc1n[nH]c(C)c1CCC(=O)N(C)Cc1cn[nH]c1-c1ccc(F)cc1 | 62.4%
59 | CCc1c(C(=O)N2CCCC(N(C)C)C2)cnn1C(C)(C)C (centres undefined) | 105.9%
60 | O=C(CN1C[C@H]2CC[C@@H]1CN(Cc1ccccn1)C2)NCc1cccs1 | 1.062%
61 | CS(=O)(=O)C1CCN(S(=O)(=O)Cc2cccc(F)c2)CC1 | -8.016%
62 | CC(=O)Nc1nc(C2CCN(C(=O)c3cncs3)CC2)cs1 | 107.2%
63 | O=C(Nc1ccnc(OC2CCOC2)c1)c1cccs1 (centres undefined) | -9.418%
64 | CN1CC2(CCN(C(=O)c3coc4c3C(=O)CCC4)C2)OC1=O (centres undefined) | -2.236%
65 | CN1C(=O)C(c2cccnc2)CC12CCN(C(=O)c1ccc[nH]1)CC2 (centres undefined) | -0.8841%
66 | Cn1cnc2c1C(COCc1ccccc1)N(Cc1cccnc1)CC2.O=C(O)C(F)(F)F.O=C(O)C(F)(F)F.O=C(O)C(F)(F)F (centres undefined) | 3.52%
67 | c1cnc(-c2nc(CNCCn3cccn3)cs2)nc1 | -8.125%
68 | Cc1cccc2cc(CNCCCN3CCOCC3)c(=O)[nH]c12 | -14.11%
69 | CN(CCc1ccccn1)C(=O)C1Cc2ccccc2CN1C (centres undefined) | 6.694%
70 | CCCNC(=O)c1ccc(S(=O)(=O)NCC2(O)CCCNC2)cc1 (centres undefined) | -4.599%
71 | c1cn(-c2ccc(CN3CCCC3)cc2)c(-c2cc3n(n2)CCNC3)n1 | 4.696%
72 | Cc1ccc(CC(=O)N2CCOC(c3nc(C)n[nH]3)C2)cn1 (centres undefined) | 12.26%
73 | CCn1ccnc1CN1CCCC(CO)(Cc2cccc(OC)c2)C1 (centres undefined) | 5.509%
74 | CC(Cn1ccnc1)NC(=O)NCCc1ccccn1 (centres undefined) | -12.71%
75 | CCN(CC)c1ccc(NC(=O)N2CCc3sccc3C2)cn1 | -4.731%
76 | O=C1CC2(CCN(Cc3ccc(-c4ccn[nH]4)s3)CC2)CN1 | -9.036%
77 | O=C(CCc1ccco1)N1CCCN(Cc2cscn2)CC1 | 110.3%
78 | Cc1noc2nc(C3CCN(CC4=CCCOC4)CC3)cc(C(F)F)c12.Cl | -4.292%

Row | SMILES | Percent Effect
79 | CC(C)C(C(=O)N1CCC(N(C)c2cccnn2)CC1)n1cncn1 (centres undefined) | 6.546%
80 | CC(C)C(=O)N1CCC2(CC1)[C@@H]1CN(C(=O)N(C)C)C[C@@H]1C(=O)N2C | 11.68%
81 | OC1CCN(Cc2ccc(CNc3ccc(Cl)cn3)cc2)CC1 | -3.648%
82 | CNC(=O)C1Cn2ccnc2C2(CCN(C(=O)CC3CCCC3)CC2)O1.O=C(O)C(F)(F)F (centres undefined) | -0.06928%
83 | CC(O)(CN1CCN(CCO)CC1)c1cccc(C(F)(F)F)c1 (centres undefined) | 117%
84 | c1ccc(OC2CCCC2)c(CNC2CCc3ncnn3C2)c1 (centres undefined) | 12.7%
85 | Cc1ccc(C(=O)N2CC(=O)N(Cc3cccs3)CC(O)C2)cc1 (centres undefined) | 76.19%
86 | CCn1c(N)nc2cc(C(=O)N3CCN(c4nccs4)CC3)cnc21 | 5.725%
87 | Cc1cnc(C(=O)N2C[C@@H]3CN(CC4CCCC4)CCO[C@@H]3C2)cn1.O=C(O)C(F)(F)F | -8.351%
88 | O=C(O)C(F)(F)F.O=C1CC[C@]2(CC[C@@H](NCc3ccoc3)CC2)N1 | -19.54%
89 | CN(C)Cc1ccnc(C2CCCN2Cc2ccncc2)n1 (centres undefined) | -6.271%
90 | Cc1ncc(CN2CCN(c3ccc4nncn4n3)C(C)C2)s1 (centres undefined) | 100.4%
91 | O=C(c1ccoc1)N1CCCCC1c1nc[nH]n1 (centres undefined) | 11.28%
92 | COc1ccc(-c2cc(C(=O)Nc3nc[nH]n3)[nH]n2)cc1 | 117.7%
93 | CC(NC(=O)Cn1cccnc1=O)c1ccc(C(F)(F)F)cc1 (centres undefined) | -2.849%
94 | COCC1CN(Cc2c(C)noc2C)Cc2ccnn2C1.O=C(O)C(F)(F)F.O=C(O)C(F)(F)F (centres undefined) | -2.816%
95 | O=C(c1ccc2c(c1)CCC2)N1CC[C@H](O)[C@]2(CCCO2)C1 | 143.9%
96 | Cc1cccc(CN2C[C@@H]3COC[C@]3(COc3ccc(C#N)cn3)C2)n1 | -1.985%
97 | CNC(=O)[C@H]1C[C@@H]2CN(Cc3ccc(OC)cc3)C[C@H]1O2.O=C(O)C(F)(F)F | 98.44%
98 | N#CCCN(CCC#N)C(=O)c1cccc(N2CCNC2=O)c1 | -11.85%
99 | COCCN(Cc1ccccc1Cl)C(=O)c1c(C)cc(C)[nH]c1=O | 2.486%
100 | O[C@H]1CCN(CCCOc2ccccc2F)C[C@@]12CCCO2 | 90.29%
101 | O=C(NCc1cccnc1)[C@@H]1C[C@H]2[C@H](CCN2c2ncccn2)O1.O=C(O)C(F)(F)F.O=C(O)C(F)(F)F | -20.81%
102 | Cc1nc(NC(=O)CN2CCc3c(nc(C(C)C)n3C)C2)sc1C | -4.598%
103 | NS(=O)(=O)CCNC(=O)C1(c2ccccc2)CC1 | -12.67%
104 | COc1ccc(-c2nc(CNCCn3cccn3)cs2)cc1 | 30.25%
